# Reference: the supplement of paper PMC11001985
# Compound: C#CCNC(=O)CCSSCCC(=O)NCCc1ccc(C=O)c(C=O)c1
# Assay: lysine labeling ratio R10:1 (500 µM / 50 µM probe), SILAC-ABPP in living cells; higher = lower intrinsic lysine reactivity toward the probe, active = 2 or less
# Conditions: HeLa; probe concentrations 500 vs 50 µM
# Experimental: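 Living HeLa cells (SILAC light/heavy) in PBS at room temperature were labeled with 50 µM versus 500 µM of the lysine-reactive, reductant-cleavable probe OPA-S-S-alkyne (SILAC labeling time not stated). Probe-modified peptides were CuAAC-biotinylated, captured on neutravidin and eluted with DTT/IAA, then quantified by LC-MS/MS. R = median peptide ratio per lysine (500/50 µM), combined over 3 forward and 3 reverse SILAC replicates. Ratios are capped at 20; R < 2 = hyper-reactive.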
# Chain of UniProt O75369 (O75369 whole entry): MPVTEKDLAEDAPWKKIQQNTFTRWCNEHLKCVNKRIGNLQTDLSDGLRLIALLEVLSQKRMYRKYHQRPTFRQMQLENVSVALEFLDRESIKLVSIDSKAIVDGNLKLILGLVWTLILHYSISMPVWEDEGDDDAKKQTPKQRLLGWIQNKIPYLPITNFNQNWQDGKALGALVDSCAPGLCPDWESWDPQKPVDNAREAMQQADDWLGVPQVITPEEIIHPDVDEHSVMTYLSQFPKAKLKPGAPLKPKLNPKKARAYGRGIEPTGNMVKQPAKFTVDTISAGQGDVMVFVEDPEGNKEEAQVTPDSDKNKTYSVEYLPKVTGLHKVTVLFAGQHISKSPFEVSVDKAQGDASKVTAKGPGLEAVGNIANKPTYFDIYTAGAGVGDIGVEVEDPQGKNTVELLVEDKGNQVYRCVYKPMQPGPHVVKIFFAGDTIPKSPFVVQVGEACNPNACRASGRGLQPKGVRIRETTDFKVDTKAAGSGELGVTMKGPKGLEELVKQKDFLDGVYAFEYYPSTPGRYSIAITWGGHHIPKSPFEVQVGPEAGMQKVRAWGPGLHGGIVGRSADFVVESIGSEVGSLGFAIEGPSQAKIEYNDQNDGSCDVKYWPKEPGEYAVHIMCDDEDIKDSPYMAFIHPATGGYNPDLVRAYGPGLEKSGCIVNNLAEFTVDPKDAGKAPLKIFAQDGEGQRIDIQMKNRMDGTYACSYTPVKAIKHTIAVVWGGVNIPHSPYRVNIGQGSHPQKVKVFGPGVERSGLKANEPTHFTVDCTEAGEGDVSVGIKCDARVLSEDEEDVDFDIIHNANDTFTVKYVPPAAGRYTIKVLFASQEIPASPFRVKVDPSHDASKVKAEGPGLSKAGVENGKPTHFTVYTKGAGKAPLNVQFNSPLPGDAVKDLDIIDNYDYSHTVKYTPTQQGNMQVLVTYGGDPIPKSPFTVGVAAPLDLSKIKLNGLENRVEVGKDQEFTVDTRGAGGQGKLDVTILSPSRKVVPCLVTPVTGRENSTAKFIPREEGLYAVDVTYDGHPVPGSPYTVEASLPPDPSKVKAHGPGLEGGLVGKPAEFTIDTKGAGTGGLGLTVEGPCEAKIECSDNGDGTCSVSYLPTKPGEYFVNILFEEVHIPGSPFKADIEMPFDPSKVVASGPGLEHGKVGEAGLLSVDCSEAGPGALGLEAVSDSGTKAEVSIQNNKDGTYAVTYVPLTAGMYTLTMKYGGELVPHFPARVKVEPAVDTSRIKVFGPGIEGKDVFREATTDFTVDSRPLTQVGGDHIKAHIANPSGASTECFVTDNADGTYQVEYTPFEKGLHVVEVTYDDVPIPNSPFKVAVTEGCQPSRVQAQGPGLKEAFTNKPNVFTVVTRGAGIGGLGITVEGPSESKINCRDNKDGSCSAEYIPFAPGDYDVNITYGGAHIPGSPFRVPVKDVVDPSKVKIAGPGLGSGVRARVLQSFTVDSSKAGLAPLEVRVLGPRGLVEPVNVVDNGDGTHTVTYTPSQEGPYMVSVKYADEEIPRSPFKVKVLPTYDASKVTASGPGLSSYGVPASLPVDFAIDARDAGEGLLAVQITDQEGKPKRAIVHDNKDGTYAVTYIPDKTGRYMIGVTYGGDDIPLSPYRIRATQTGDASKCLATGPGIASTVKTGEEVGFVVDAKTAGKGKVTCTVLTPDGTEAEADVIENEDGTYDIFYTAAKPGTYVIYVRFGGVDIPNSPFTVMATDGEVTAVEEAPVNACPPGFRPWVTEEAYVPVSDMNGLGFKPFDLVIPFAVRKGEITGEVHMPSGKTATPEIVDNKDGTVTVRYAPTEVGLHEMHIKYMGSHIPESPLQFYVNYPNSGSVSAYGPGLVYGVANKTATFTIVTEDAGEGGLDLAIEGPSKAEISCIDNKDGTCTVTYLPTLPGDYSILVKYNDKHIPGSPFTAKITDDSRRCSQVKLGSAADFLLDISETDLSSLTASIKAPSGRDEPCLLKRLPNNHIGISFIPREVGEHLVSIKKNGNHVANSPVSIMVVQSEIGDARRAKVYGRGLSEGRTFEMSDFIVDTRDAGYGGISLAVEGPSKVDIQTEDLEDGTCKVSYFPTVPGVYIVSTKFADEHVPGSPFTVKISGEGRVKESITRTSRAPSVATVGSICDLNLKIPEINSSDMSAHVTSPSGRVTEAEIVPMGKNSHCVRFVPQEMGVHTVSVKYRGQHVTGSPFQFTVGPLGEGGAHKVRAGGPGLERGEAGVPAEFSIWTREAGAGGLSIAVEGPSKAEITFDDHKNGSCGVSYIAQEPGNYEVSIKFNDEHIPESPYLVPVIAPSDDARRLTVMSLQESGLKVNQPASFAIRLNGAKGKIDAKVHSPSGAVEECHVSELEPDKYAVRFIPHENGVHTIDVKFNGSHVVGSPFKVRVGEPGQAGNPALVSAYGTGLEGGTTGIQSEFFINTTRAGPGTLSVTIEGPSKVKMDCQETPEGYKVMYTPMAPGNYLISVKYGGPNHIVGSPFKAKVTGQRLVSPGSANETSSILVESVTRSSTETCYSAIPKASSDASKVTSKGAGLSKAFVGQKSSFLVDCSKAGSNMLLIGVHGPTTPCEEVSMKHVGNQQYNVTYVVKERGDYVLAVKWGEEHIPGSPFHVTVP
# Chain of UniProt P01130 (P01130 whole entry): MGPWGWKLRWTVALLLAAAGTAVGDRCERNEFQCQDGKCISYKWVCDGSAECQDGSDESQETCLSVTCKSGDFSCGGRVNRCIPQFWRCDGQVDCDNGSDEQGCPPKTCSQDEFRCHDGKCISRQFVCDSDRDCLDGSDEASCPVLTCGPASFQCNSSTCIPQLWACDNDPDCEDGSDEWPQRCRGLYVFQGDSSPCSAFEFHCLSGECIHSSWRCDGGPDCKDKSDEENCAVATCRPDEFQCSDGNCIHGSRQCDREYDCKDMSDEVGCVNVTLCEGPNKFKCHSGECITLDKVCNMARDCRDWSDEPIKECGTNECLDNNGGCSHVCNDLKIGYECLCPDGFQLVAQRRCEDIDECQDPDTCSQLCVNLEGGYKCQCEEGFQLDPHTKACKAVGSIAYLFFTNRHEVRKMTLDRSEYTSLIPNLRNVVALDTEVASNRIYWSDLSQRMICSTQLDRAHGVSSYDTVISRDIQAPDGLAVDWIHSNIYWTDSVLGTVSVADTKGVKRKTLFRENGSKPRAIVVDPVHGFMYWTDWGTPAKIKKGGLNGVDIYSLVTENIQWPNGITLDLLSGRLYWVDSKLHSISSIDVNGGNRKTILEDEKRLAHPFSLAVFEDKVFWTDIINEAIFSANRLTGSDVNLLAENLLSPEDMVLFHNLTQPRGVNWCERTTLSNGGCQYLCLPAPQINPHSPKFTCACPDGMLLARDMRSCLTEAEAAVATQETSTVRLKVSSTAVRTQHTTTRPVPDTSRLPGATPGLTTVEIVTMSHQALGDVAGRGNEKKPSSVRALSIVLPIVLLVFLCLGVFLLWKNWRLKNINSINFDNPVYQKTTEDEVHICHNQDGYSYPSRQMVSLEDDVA
# Chain of UniProt Q9UHN6 (Q9UHN6 whole entry): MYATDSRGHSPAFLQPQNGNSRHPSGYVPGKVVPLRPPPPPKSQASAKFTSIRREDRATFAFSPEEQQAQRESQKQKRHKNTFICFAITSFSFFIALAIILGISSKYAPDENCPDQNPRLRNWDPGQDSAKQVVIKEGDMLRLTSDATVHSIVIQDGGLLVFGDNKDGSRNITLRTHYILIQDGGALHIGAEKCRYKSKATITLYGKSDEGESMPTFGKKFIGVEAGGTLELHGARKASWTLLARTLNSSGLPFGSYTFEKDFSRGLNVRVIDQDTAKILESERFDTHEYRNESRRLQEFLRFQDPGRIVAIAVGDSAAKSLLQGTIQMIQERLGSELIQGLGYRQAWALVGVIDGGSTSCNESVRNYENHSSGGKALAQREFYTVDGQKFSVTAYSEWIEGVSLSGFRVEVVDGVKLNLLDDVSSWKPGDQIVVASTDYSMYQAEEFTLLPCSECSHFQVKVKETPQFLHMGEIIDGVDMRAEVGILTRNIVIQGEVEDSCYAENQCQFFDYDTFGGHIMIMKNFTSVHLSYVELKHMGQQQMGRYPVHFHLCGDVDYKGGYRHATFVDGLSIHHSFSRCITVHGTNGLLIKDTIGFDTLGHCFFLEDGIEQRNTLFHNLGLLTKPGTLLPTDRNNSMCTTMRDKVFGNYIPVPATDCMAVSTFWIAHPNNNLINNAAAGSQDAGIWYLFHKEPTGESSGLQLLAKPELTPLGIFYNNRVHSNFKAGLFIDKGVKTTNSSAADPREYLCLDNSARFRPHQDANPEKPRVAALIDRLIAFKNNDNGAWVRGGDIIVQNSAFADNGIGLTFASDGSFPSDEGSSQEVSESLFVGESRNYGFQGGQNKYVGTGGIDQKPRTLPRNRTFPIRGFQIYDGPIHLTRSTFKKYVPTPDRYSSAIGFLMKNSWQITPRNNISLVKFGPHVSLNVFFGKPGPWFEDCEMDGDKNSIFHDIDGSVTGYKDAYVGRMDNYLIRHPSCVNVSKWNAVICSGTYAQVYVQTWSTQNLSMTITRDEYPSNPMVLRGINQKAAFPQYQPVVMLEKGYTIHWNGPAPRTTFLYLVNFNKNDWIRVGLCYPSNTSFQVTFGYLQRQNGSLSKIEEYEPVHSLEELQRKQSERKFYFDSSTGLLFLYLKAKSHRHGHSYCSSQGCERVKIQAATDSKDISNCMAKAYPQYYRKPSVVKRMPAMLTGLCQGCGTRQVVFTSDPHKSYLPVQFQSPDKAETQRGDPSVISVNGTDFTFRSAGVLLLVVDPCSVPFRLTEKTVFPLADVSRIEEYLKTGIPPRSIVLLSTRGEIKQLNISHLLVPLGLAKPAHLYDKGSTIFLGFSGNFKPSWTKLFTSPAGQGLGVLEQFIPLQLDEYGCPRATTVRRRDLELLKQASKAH
# Chain of UniProt Q12904 (Q12904 whole entry): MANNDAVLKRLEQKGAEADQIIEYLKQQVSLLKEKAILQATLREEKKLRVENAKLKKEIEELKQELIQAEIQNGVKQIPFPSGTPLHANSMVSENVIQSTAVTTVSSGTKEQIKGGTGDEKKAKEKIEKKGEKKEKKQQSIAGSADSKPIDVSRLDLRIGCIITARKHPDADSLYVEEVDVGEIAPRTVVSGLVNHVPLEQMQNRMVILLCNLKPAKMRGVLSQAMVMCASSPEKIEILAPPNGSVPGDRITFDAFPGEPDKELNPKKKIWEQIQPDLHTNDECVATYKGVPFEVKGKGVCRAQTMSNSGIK
row,Target,lysine labeling ratio R10:1
1,ITGA5 (lysine site: K588) (UniProt P08648),1.72 (active)
2,FOLR1 (lysine site: K44) (UniProt P15328),1.8 (active)
3,UniProt P62333 (lysine site: K298),1.53 (active)
4,NUMA1 (lysine site: K891) (UniProt Q14980),1.87 (active)
5,UniProt P08727 (lysine site: K118),3.16 (inactive)
6,UniProt Q9UHN6 (lysine site: K846),1.51 (active)
7,KPNB1 (lysine site: K867) (UniProt Q14974),1.36 (active)
8,FLNB (lysine site: K2088) (UniProt O75369),2.27 (inactive)
9,DDX5 (lysine site: K375) (UniProt P17844),2.45 (inactive)
10,KRT18 (lysine site: K247) (UniProt P05783),7.86 (inactive)
11,UniProt Q15149 (lysine site: K2255),4.45 (inactive)
12,SERBP1 (lysine site: K68) (UniProt Q8NC51),5.36 (inactive)
13,CD63 (lysine site: K194) (UniProt P08962),2.39 (inactive)
14,LDLR (lysine site: K783) (UniProt P01130),3.22 (inactive)
15,CKAP4 (lysine site: K339) (UniProt Q07065),1.14 (active)
16,UniProt P15941 (lysine site: K1125),3 (inactive)
17,PTGFRN (lysine site: K576) (UniProt Q9P2B2),2.67 (inactive)
18,PTGFRN (lysine site: K763) (UniProt Q9P2B2),4.93 (inactive)
19,PDIA6 (lysine site: K150) (UniProt Q15084),4.08 (inactive)
20,UniProt Q15149 (lysine site: K2047),0.91 (active)

row,Target,lysine labeling ratio R10:1
1,HSPA5 (lysine site: K382) (UniProt P11021),1.18 (active)
2,UniProt Q9UHN6 (lysine site: K376),3.02 (inactive)
3,UniProt Q12904 (lysine site: K35),1.92 (active)
4,PFKP (lysine site: K109) (UniProt Q01813),1.5 (active)
5,ADAM9 (lysine site: K368) (UniProt Q13443),3.66 (inactive)
6,LDLR (lysine site: K603) (UniProt P01130),1.19 (active)
7,ILF3 (lysine site: K553) (UniProt Q12906),4.76 (inactive)
8,SLC39A6 (lysine site: K156) (UniProt Q13433),3.23 (inactive)
9,ITGA2 (lysine site: K1038) (UniProt P17301),2.81 (inactive)
10,CPM (lysine site: K338) (UniProt P14384),4.51 (inactive)
11,ACTR3 (lysine site: K42) (UniProt P61158),1.04 (active)
12,DDX3X (lysine site: K491) (UniProt O00571),2.59 (inactive)
13,PTPRF (lysine site: K612) (UniProt P10586),4.74 (inactive)
14,FLNB (lysine site: K1372) (UniProt O75369),2.69 (inactive)
15,HSPA5 (lysine site: K213) (UniProt P11021),5.61 (inactive)
16,ITGB1 (lysine site: K134) (UniProt P05556),1.83 (active)
17,NPR3 (lysine site: K208) (UniProt P17342),5.04 (inactive)
18,UniProt P62913 (lysine site: K159),2.96 (inactive)
19,ANPEP (lysine site: K104) (UniProt P15144),1.17 (active)
20,RPL12 (lysine site: K54) (UniProt P30050),0.658 (active)
